From publication PMC4336329 (PLoS ONE, 2015) come the findings set out here.

The structures appear in SMILES notation. The whole screen tested about 310,000 compounds, of which about 14,000 (4.5%) showed an effect of 50% or more. The effect is printed as a negative number. Shown is part of a subset that was picked to be rich in strong results.
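Further: peak tail current of the secondary pulse compared with the same well before compound.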

For the test, the target named is human ether-à-go-go-related gene (hERG) potassium channel (human, UniProt Q12809). The test is described as follows: primary screen, population patch clamp on CHO cells stably expressing hERG; higher = less effect of the substance.
Sequence of human ether-à-go-go-related gene (hERG) potassium channel (Q12809 whole entry, looked up): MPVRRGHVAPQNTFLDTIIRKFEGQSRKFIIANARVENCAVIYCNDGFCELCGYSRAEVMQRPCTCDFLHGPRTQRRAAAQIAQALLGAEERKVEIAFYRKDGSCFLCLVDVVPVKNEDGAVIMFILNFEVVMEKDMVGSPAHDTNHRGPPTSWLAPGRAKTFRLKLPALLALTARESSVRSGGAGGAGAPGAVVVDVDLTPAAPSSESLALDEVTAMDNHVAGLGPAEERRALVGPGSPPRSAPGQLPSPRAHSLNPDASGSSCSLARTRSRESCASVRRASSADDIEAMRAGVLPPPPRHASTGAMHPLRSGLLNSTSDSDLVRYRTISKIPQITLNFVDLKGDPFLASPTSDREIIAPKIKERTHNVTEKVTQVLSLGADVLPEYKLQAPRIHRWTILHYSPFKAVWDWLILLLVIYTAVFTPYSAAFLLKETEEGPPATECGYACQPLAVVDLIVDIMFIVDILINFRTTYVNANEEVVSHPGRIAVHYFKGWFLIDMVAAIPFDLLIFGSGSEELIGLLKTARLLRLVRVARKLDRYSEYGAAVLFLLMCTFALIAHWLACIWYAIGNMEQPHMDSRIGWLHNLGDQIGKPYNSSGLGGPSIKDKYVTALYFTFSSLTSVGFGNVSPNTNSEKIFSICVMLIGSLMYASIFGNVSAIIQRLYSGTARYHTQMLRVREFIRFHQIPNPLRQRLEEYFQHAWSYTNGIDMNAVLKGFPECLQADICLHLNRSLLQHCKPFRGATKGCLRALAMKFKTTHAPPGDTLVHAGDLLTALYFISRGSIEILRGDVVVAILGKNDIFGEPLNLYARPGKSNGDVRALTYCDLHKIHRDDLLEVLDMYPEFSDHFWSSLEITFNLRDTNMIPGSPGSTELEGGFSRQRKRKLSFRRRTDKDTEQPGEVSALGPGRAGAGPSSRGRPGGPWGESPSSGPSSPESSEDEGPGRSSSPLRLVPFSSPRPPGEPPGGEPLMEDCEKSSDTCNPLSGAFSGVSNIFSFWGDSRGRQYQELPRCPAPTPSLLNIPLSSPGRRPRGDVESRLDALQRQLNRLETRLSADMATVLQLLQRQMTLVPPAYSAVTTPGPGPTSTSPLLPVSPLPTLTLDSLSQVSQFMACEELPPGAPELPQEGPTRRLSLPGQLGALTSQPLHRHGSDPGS
In the case of `COC(CN1CCc2c(C)nc3c(C#N)cnn3c21)OC`, the “hERG current change (%, negative = inhibition) at 10uM” value was 5.84%.
`CCN(CC(=O)Nc1ccccc1C(F)(F)F)C(=O)/C=C/c1ccc(Cl)c([N+](=O)[O-])c1`: the “hERG current change (%, negative = inhibition) at 10uM” value worked out at 10.1%.
Take `CC1CCCN(S(=O)(=O)c2ccc3oc(=O)ccc3c2)C1` (stereo not shown): the “hERG current change (%, negative = inhibition) at 10uM” value stood at -19.4%.
Take `CCOC(=O)C1(CCCc2ccccc2)CCN(CCCn2cccn2)CC1`: the “hERG current change (%, negative = inhibition) at 10uM” value is listed as -79.1%.
As to `CCN(C(=O)COC(=O)c1c(C)nsc1NC)c1ccccc1`, the “hERG current change (%, negative = inhibition) at 10uM” value is on record as -11.9%.
In the case of `N#Cc1ccc(CN2CCN(C(=O)c3cc(Cl)c4c(c3)OCCO4)CC2)cc1`, the “hERG current change (%, negative = inhibition) at 10uM” value is reported as -67.7%.
The result for `COc1ccc(-n2nc3c(c2NC(=O)COc2cccc(OC)c2)CS(=O)(=O)C3)cc1` reads -29.5%; that for `O=C1C2CCCN2C(=O)N1CCCCN1CCN(c2ccc(F)cc2)CC1` (stereo not shown), -43.2%.
The result for `CCCC(C)NC(=O)c1cc(S(=O)(=O)N2CCCCCC2)ccc1OC` (stereo not shown) reads -54.4%; that for `Cc1ccccc1NC1=NCC(c2ccc([N+](=O)[O-])cc2)S1` (stereo not shown), -44.9%.
As to `CCCCN=C1NN=C(c2cccc([N+](=O)[O-])c2)CS1.Cl`, the “hERG current change (%, negative = inhibition) at 10uM” value is -4.82%.
For the molecule `CCn1c(/C=C2\C(=O)Nc3ccccc32)nc2ccccc2c1=O`, the “hERG current change (%, negative = inhibition) at 10uM” value is -18.3%.
The result for `O=C(Cc1ccccc1)Nc1ccc(SC(F)F)cc1` reads -29.7%; that for `C=CCN(C(=O)CNC(=O)c1ccco1)C(C(=O)NC1CCCCC1)c1ccccc1` (stereo not shown), 1.1%.
As to `C=CCn1c(COc2ccc(OC)cc2)nc2ccccc21`, the “hERG current change (%, negative = inhibition) at 10uM” value is reported as -79.8%.
The same measure for `c1ccc(C2(CNc3ccccn3)CCCC2)cc1`: -70.3%; for `C/C(=N\N1CCN(Cc2ccccc2Cl)CC1)c1ccc(F)cc1`: 2.05%.
As to `COc1ccc(S(=O)(=O)n2c(CCN3CCOCC3)nc3ccccc32)cc1`, the “hERG current change (%, negative = inhibition) at 10uM” value is reported as -59.2%.
The result for `O=C(/C=C/c1ccco1)Nc1cccc2cccnc12` reads -1.87%; that for `CN(C)C(=O)c1cc(C(=O)c2ccc(F)cc2F)c[nH]1`, 14.6%.
Consider `COc1ccc(-c2[nH]ncc2CN2CCSCC2)c(OC)c1`, for which the “hERG current change (%, negative = inhibition) at 10uM” value worked out at 14.7%.
Regarding `CC(N)Cc1ccccc1Sc1ccc(O)cc1.O=C(O)C(=O)O` (stereo not shown), the “hERG current change (%, negative = inhibition) at 10uM” value was -35.5%.
`COc1c(C)cccc1C(=O)Nc1ccc(N2CCN(S(C)(=O)=O)CC2)cc1`: the “hERG current change (%, negative = inhibition) at 10uM” value is recorded as 5.12%.
Take `CC1CN(C(=O)CSc2nnc(NC(=O)NC(C)(C)C)s2)CC(C)O1` (stereo not shown): the “hERG current change (%, negative = inhibition) at 10uM” value is 19%.
Take `COc1ccc(Cc2nc3c4c(ncn3n2)Oc2c(ccc3ccccc23)C4c2ccc(OC)c(OC)c2)cc1` (stereo not shown): the “hERG current change (%, negative = inhibition) at 10uM” value was 14.7%.
For `CCOc1ccc(C(=O)Nc2cccc(-n3cnnn3)c2)cc1OCC`, the “hERG current change (%, negative = inhibition) at 10uM” value was found to be -40.4%.
Turning to `Cc1cc(=O)n2c3ccccc3n(CC(O)CN3CCOCC3)c2c1C#N` (stereo not shown), the “hERG current change (%, negative = inhibition) at 10uM” value is 17.9%.
In the case of `Oc1ccc(C(=S)N2CCN(Cc3ccccc3)CC2)cc1`, the “hERG current change (%, negative = inhibition) at 10uM” value is -5.46%.
